Several values for one entry are separate records, joined by “and”; a condition that tells them apart may be missing. Equal values may be shown once. Records with an inconclusive call do not appear. Activity calls are given as the source filed them. How the source made its calls: active means hit-call score of the fitted dose curve at least 0.9, where 1 is the maximum; inconclusive means response in the unintended direction; inactive means score below 0.9.
The molecules below were run against Peroxisome proliferator-activated receptor gamma (Homo sapiens) (UniProt P37231) (assay: ATG_PPARg_TRANS: Attagene TRANS-FACTORIAL HepG2 Assay for human Peroxisome Proliferator-activated Receptor-gamma (PPARg) (AID 2283007)).
Chain of Peroxisome proliferator-activated receptor gamma (Homo sapiens) (P37231 whole entry, looked up, the tested form may be a part): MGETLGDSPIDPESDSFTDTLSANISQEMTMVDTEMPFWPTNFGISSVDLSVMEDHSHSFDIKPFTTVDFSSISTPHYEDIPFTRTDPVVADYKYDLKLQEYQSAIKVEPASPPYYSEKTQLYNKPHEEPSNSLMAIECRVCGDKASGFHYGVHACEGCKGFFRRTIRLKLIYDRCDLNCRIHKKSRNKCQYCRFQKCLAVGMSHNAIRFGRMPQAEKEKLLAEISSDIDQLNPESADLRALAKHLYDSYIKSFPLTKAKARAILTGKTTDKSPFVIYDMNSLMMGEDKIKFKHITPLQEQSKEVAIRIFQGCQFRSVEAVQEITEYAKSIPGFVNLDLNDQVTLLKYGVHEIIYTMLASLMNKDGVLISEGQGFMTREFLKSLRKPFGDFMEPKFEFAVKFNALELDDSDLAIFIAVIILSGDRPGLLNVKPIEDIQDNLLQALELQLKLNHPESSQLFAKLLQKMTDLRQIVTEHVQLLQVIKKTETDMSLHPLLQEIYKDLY
In short: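 HepG2 cells are transiently transfected with GAL4-UAS reporter units driven by chimeric NR-Gal4 fusions and dosed for 24 h. Reporter mRNA is quantified by RT-PCR, 6-FAM labelling, HpaI digestion and capillary electrophoresis. Induction is scored against DMSO.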
In the case of `OC(O)(C(F)C(O)(O)C(F)(F)F)C(F)(F)F`, the AC50 is reported as 150 µM (active) and 94.2 µM (active). With `NC(=O)N1c2ccccc2C=Cc2ccccc21` the outcome was “inactive”. For `O=C(O)CO`, the outcome was “inactive”.

The molecules below were run against Nuclear receptor subfamily 1 group I member 2 (Homo sapiens) (UniProt O75469) (assay: ATG_PXR_TRANS: Attagene TRANS-FACTORIAL HepG2 Assay for human Pregnane X Receptor (PXR) (AID 2283008)).
Chain of Nuclear receptor subfamily 1 group I member 2 (Homo sapiens) (O75469 whole entry, looked up, the tested form may be a part): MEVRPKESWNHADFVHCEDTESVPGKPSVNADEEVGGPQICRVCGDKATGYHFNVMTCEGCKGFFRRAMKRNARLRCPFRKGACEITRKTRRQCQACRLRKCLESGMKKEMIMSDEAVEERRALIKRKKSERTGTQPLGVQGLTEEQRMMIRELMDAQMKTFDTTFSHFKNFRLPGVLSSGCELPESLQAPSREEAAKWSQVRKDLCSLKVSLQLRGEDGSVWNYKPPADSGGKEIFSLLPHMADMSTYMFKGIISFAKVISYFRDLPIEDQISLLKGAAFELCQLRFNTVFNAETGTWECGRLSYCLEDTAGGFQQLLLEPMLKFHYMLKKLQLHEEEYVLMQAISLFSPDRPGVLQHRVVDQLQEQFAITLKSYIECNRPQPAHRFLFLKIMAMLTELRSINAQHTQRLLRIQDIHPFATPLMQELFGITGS
In short: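 Measures mRNA induction of a GAL4-UAS-driven reporter in human HepG2 cells transiently expressing PXR fused to Gal4, following 24 h treatment. DMSO served as negative control and baseline.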
For `CCCCCCCCCCCCCCO`, the outcome was “inactive”. In the case of `S=P(N1CC1)(N1CC1)N1CC1`, the outcome is reported as “inactive”. For `Cc1cccc(O)c1C`, the outcome was “inactive”. With `FC(F)(F)C(F)(F)C(F)(F)C(F)(F)C(F)(F)C(F)(F)I` the outcome was “inactive”. For `O=C(N[C@H](CO)[C@H](O)c1ccc([N+](=O)[O-])cc1)C(Cl)Cl`, the outcome was “inactive”. `CC(C)CCCCCCOC(=O)C1CCCCC1C(=O)OCCCCCCC(C)C` (stereo unspecified) was tested, and the AC50 was 1.37 µM (active). With `O=C1CN(N=Cc2ccc([N+](=O)[O-])o2)C(=O)N1` the outcome was “inactive”. With `c1ccc2cc3ccccc3cc2c1` the outcome was “inactive”. `CC(C)c1nnc2ccc(-c3ocnc3-c3cc(F)ccc3F)cn12` was tested, and the outcome was “inactive”. In the case of `c1ccc2c(c1)-c1cccc3c1c-2cc1ccccc13`, the outcome is reported as “inactive”. For `O=C(NO)C1(NS(=O)(=O)c2ccc(Oc3ccc(F)cc3)cc2)CCOCC1`, the AC50 was 31.7 µM (active). With `Cc1ncc([C@@H](CCCCCCc2ccc3c(n2)NCCC3)CC(=O)O)cn1` the outcome was “inactive”. With `OCc1c[nH]c2ccccc12` the AC50 was 1.89 µM (active) [middle of 5 runs]. For `O=C(O)c1cccc(C[C@@H]2COc3ccc(OCc4nc5cc(F)ccc5s4)cc3[C@@H]2O)c1`, the outcome was “inactive”. In the case of `FC(F)(F)COC(OCC(F)(F)F)OCC(F)(F)F`, the outcome is reported as “inactive”. For `CCCC(CCC)C(=O)O`, the outcome was “inactive”. With `C=CCc1cc(S(=O)(=O)c2ccc(O)c(CC=C)c2)ccc1O` the AC50 was 3.16 µM (active). With `CCCCCCCCCCCCCCCCOS(=O)(=O)O` the outcome was “inactive”.

Reference: PubChem BioAssay (EPA / NIEHS)
